Results published in PubChem BioAssay.
Records with an inconclusive call do not appear. Activity calls are given as the source filed them.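 The calls were made as follows, unless noted: active = viability at or under a set limit in both replicates, limit being median viability minus 3 SD (cut at about 48% in these data, passing the limit was not always enough); inconclusive = at or under the limit in just one replicate; inactive = at or above the limit in both replicates.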

Assays:
[1] = Her2 expression decrease, cell viability multiplex – SKBR3 breast tumor cells, AlphaScreen, ATP viability, primary screen (AID 461;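 active = Her2 level under about 52% in both replicate screens, with viability over 70% of control, limit read from the data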;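 as to Her2 level: lower value means less Her2 protein in the cells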;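 as to viability: percent of carrier control wells set as 100% viability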); settings: SKBR3 Her2 protein level, 18-24 h, measured here: SKBR3 viability, ATP luminescence, at 10 µM
[2] = molecular target: Receptor tyrosine-protein kinase erbB-2 (Homo sapiens) (UniProt P04626); assay: as above; settings: 18-24 h, at 10 µM, stronger effect = lower value
[3] = reduced viability of SK-BR-3 breast cancer cells – cell-based, 24 h, human, pilot screen (AID 572;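 active = viability at or below 10% of carrier control in both of two separate runs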;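 also: compound exposure lasted between 18 and 24 h rather than exactly 24 h; 100% = carrier-treated control wells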); settings: SK-BR-3 viability, CellTiter-Glo luminescence, at 10 µM, stronger effect = lower value
[4] = HUVEC growth inhibition – cell-based, human, primary screen (AID 575;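 active = viability at or below 30% in both replicate assays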;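 also: 100% = median of untreated cell wells with 0.1% DMSO on each plate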); settings: HUVEC proliferation, CellTiter-Glo luminescence, 72 h; at 10 µM; stronger effect = lower value
[5] = H69AR cell proliferation blockers – human, duplicate replicates, primary screen (AID 580); settings: H69AR lung tumor cells viability, ATP luminescence, 72 h; at 10 µM; stronger effect = lower value;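 also: 100% = mean luminescence of untreated wells and 0% = no signal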
[6] = MRP1 drug-resistance reversers in H69AR cells – cell-based, doxorubicin co-treatment, pilot screen (AID 601;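 active = viability loss from added drug above about 55%, and viability with drug at most 40%, in both replicates, limit read from the data, passing the limit was not always enough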); settings: CellTiter-Glo, 72 h, at 10 µM; for differential viability (reversal): stronger effect = higher value
[7] = yeast transport mutant growth inhibition pilot in 384-well plates, post-Golgi transport modulator project (AID 636; in the data active = inhibition above about 31%); settings: absorbance 615 nm, about 18 h, stronger effect = higher value
[8] = growth suppression of yeast trafficking mutant, preliminary HTS, modulators of trafficking downstream of Golgi apparatus project, 1536-format plate, OD 615 nm (AID 637; in the data active = inhibition above about 30%); settings: yeast transport mutant growth, absorbance 615 nm, 18 h; stronger effect = higher value
[9] = S. cerevisiae growth inhibition in permissive medium (OD615), pilot counter-assay for S. cerevisiae lifespan shortening project, permissive growth control (AID 705;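 active = growth inhibition above 25% in both replicates, a cutoff set 3 SD above the mean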); settings: OD615, 24 h, at 10 µM, stronger effect = higher value
[10] = S. cerevisiae growth inhibition in restrictive medium, OD615, pilot screen, restrictive growth control, yeast lifespan reduction project (AID 706;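 active = growth inhibition above a set limit, 3 SD over mean compound inhibition, in both replicates, cut at about 43% in these data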;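 also: modified DeaD lifespan yeast strain shifted to restrictive glucose medium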); settings: OD615, 48 h, at 10 µM, stronger effect = higher value
[11] = doxorubicin toxicity protection in MRP-1 cells – H69AR cells, CellTiter-Glo, duplicate, MRP-1 activator project, pilot screen (AID 807;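 active = viability increase at or above a cutoff of the median across tested compounds plus 3 SD, cut at about 8.5% in these data, passing the limit was not always enough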;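 also: compound pretreatment 18-22 h then 72 h combined with doxorubicin; 0% = doxorubicin alone and 100% = vehicle without doxorubicin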); settings: H69AR viability with doxorubicin, CellTiter-Glo luminescence; at 10 µM; stronger effect = higher value
[12] = viability of HCT116 without oncogenic beta-catenin – human colon tumor cells, pilot screen (AID 823;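 active = cell viability at or below a set limit in both duplicate runs, the limit being the all-compound median minus 4 SD, cut at about 23% in these data, passing the limit was not always enough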;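 also: 0% = wells killed by 20 µM Hyamine and 100% = untreated DMSO cell wells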); settings: HCT116 beta-catenin knockout viability, CellTiter-Glo, 60 h; at 10 µM; stronger effect = lower value
[13] = viability of PTEN-null HCT116 cells – cell-based, HCT116 clonal line, CellTiter-Glo, pilot screen (AID 824;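 active = viability at or below 27.92% in each of two runs, the all-compound median minus 4 SD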;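 also: 0% = 20 µM Hyamine control and 100% = vehicle cell control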); settings: HCT116 PTEN-deleted viability, 60 h, at 10 µM, stronger effect = lower value
[14] = RAM pathway blockade in budding yeast – dse1pr::URA3 reporter, 5-FOA selection, pilot screen (AID 869;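 active = inhibition over a set limit, the all-compound mean plus 3 SD, in both replicate runs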;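 also: 0% = DMSO wells with no growth and 100% = 10 µM 1-NA-PP1 with full growth; RAM network block rescues cells from 5-FOA so hits raise OD615 growth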); settings: S. cerevisiae dse1pr::URA3 5-FOA growth, OD615, 2 d; at 10 µM; stronger effect = higher value; strain carries analog-sensitive mutant Cbk1 kinase
[15] = RAM signaling pathway blockade in yeast – S. cerevisiae, Pdr1DBD-CYC8 efflux-inhibited sensitized strain, primary screen (AID 1298;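 active = RAM network inhibition above 8.4% in each of two replicates, 3 SD over the compound average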;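 also: 0% = DMSO untreated cells without growth and 100% = 10 µM 1-NA-PP1 full growth; higher means more yeast growth rescued from 5-FOA killing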); settings: S. cerevisiae cbk1-as DSE1-URA3 strain, 5-FOA growth OD615, 2 d; at 50 µM; stronger effect = higher value
[16] = H69AR cells + 2 uM doxorubicin, measured here: viability with 2 uM doxorubicin, stronger effect = lower value
[17] = H69AR cells, compound alone cytotoxicity

Receptor tyrosine-protein kinase erbB-2 (Homo sapiens), sequence (P04626 whole entry, looked up): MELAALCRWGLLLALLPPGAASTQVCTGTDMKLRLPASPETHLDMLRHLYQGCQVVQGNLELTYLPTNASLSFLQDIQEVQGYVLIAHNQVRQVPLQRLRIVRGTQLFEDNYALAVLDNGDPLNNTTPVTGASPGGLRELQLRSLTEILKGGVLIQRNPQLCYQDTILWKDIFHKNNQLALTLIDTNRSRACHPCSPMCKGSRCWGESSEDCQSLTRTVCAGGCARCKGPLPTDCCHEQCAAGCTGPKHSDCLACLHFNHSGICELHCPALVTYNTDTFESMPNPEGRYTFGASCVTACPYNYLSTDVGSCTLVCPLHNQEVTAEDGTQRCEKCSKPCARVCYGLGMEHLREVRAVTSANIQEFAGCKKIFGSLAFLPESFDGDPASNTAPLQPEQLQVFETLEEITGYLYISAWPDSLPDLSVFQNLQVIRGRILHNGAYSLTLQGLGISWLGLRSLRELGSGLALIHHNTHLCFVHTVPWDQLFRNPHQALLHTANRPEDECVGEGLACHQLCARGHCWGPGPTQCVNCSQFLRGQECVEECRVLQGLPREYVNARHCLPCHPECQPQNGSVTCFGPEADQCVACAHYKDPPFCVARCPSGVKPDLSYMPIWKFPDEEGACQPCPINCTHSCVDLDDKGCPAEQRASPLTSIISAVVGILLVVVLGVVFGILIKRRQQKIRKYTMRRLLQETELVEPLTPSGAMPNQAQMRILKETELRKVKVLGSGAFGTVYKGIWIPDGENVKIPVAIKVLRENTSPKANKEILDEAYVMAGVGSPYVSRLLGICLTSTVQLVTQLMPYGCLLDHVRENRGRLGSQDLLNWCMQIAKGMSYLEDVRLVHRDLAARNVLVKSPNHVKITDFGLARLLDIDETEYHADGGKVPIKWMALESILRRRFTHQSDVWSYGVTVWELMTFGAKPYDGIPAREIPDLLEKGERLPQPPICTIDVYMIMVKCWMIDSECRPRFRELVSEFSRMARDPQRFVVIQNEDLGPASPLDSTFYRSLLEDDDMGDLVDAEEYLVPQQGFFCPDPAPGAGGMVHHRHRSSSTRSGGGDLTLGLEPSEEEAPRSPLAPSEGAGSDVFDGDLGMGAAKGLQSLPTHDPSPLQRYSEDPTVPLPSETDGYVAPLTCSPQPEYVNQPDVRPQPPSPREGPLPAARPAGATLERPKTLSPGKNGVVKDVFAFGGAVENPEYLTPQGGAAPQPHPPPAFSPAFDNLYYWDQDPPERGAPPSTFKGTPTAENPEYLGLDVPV

CCOn1c(=O)c(=O)n(OCc2ccccc2)c2ccccc21
inactive: Her2 level [2] 88% | viability [3] 86.5% | viability [4] 78.5% | viability [5] 83.6% | differential viability (reversal) ([6]; H69AR cells + 2 uM doxorubicin) 9.08% | inhibition [7] -2.05% | inhibition [8] -6.33% | growth inhibition [9] -14% | growth inhibition [10] -6.63% | viability increase [11] -3.35% | viability [12] 95.8% | viability [13] 92% | inhibition [14] 2.35% | RAM network inhibition [15] 3.12%
83.6%: viability [6, 17]
74.5%: viability [6, 16]
86.5%: viability [1]

CCOC(=O)CN1C(=O)C(=O)c2cccc(C)c21
76%: viability [6, 17]
inactive: Her2 level [2] 101% | viability [3] 80% | viability [4] 86.5% | viability [5] 76% | differential viability (reversal) ([6]; H69AR cells + 2 uM doxorubicin) -0.56% | inhibition [7] -1.54% | inhibition [8] -0.5% | growth inhibition [9] 0.235% | growth inhibition [10] -4.38% | viability increase [11] -4.97% | viability [12] 88.4% | viability [13] 92.4% | inhibition [14] 1.77% | RAM network inhibition [15] 1.05%
80%: viability [1]
76.6%: viability [6, 16]

CCOc1ccc(N2CC(C(=O)Nc3ccccc3OC)CC2=O)cc1 (stereo not given)
106%: viability [1]
95.7%: viability [6, 17]
86%: viability [6, 16]
inactive: Her2 level [2] 98% | viability [3] 106% | viability [4] 110% | viability [5] 95.7% | differential viability (reversal) ([6]; H69AR cells + 2 uM doxorubicin) 9.71% | inhibition [7] -3.87% | inhibition [8] -3% | growth inhibition [9] -7.43% | growth inhibition [10] -1.77% | viability increase [11] -1.73% | viability [12] 102% | viability [13] 102% | inhibition [14] 1.8% | RAM network inhibition [15] 0.63%

CC(=O)c1ccc(NC(=O)C2CCN(S(=O)(=O)c3cccc4cccnc34)CC2)cc1
inactive: Her2 level [2] 117% | viability [3] 97.5% | viability [4] 100% | viability [5] 84.3% | differential viability (reversal) ([6]; H69AR cells + 2 uM doxorubicin) -5.16% | inhibition [7] -2.67% | inhibition [8] -5% | growth inhibition [9] -5.1% | growth inhibition [10] -5.57% | viability increase [11] -1.12% | viability [12] 107% | viability [13] 99.8% | inhibition [14] 1.35% | RAM network inhibition [15] 8.91%
97.5%: viability [1]
89.4%: viability [6, 16]
84.3%: viability [6, 17]

O=C(NCCc1c[nH]c2ccccc12)c1cnc2n(c1=O)CCS2
inactive: Her2 level [2] 83% | viability [3] 92% | viability [4] 81.8% | viability [5] 82% | differential viability (reversal) ([6]; H69AR cells + 2 uM doxorubicin) -5.14% | inhibition [7] -3.07% | inhibition [8] 1.8% | growth inhibition [9] -5.46% | growth inhibition [10] 2.1% | viability increase [11] -3.94% | viability [12] 96.6% | viability [13] 95.7% | inhibition [14] 0.62% | RAM network inhibition [15] 6.77%
82%: viability [6, 17]
92%: viability [1]
87.1%: viability [6, 16]

Cc1ccc(-n2nc(C)c3cc(C(=O)O)sc32)cc1
97%: viability [1]
87.2%: viability [6, 17]
86.8%: viability [6, 16]
inactive: Her2 level [2] 95.5% | viability [3] 97% | viability [4] 70.7% | viability [5] 87.2% | differential viability (reversal) ([6]; H69AR cells + 2 uM doxorubicin) 0.315% | inhibition [7] -2.31% | inhibition [8] -2% | growth inhibition [9] 16% | growth inhibition [10] 21.7% | viability increase [11] -2.19% | viability [12] 93.1% | viability [13] 94.9% | inhibition [14] 2.74% | RAM network inhibition [15] -1.34%

CCOC(=O)c1cccc(NC(=O)CNS(=O)(=O)c2cccs2)c1
88.3%: viability [6, 17]
95.5%: viability [1]
inactive: Her2 level [2] 92% | viability [3] 95.5% | viability [4] 97% | viability [5] 88.3% | differential viability (reversal) ([6]; H69AR cells + 2 uM doxorubicin) -2.06% | inhibition [7] -8.36% | inhibition [8] -5.71% | growth inhibition [9] -0.595% | growth inhibition [10] -4.69% | viability increase [11] 0.66% | viability [12] 102% | viability [13] 97.7% | inhibition [14] 1.43% | RAM network inhibition [15] 0.44%
90.4%: viability [6, 16]

Cc1ccc(S(=O)(=O)NCCOC(=O)Nc2sc(=S)n(C)c2C)cc1
101%: viability [6, 17]
inactive: Her2 level [2] 96.5% | viability [3] 75.5% | viability [4] 90% | viability [5] 101% | differential viability (reversal) ([6]; H69AR cells + 2 uM doxorubicin) 7.26% | inhibition [7] -2.84% | inhibition [8] 14.9% | growth inhibition [9] 6.39% | growth inhibition [10] 23.1% | viability increase [11] -3.78% | viability [12] 115% | viability [13] 88.2% | inhibition [14] 1.25% | RAM network inhibition [15] 1.73%
75.5%: viability [1]
94.1%: viability [6, 16]

COc1ccc(N(CC(=O)O)S(=O)(=O)c2ccc(OC)c(OC)c2)cc1
112%: viability [1]
90.3%: viability [6, 17]
inactive: Her2 level [2] 102% | viability [3] 112% | viability [4] 108% | viability [5] 90.3% | differential viability (reversal) ([6]; H69AR cells + 2 uM doxorubicin) -3.8% | inhibition [7] -3.38% | inhibition [8] 1.31% | growth inhibition [9] -15.1% | growth inhibition [10] -11.2% | viability increase [11] -1.32% | viability [12] 105% | viability [13] 99.1% | inhibition [14] -0.04% | RAM network inhibition [15] 0.87%
94.1%: viability [6, 16]

CCCn1c(NCc2cc(C)ccc2O)nc2ccccc21
94.5%: viability [1]
76%: viability [6, 16]
inactive: Her2 level [2] 106% | viability [3] 94.5% | viability [4] 69.4% | viability [5] 77.9% | differential viability (reversal) ([6]; H69AR cells + 2 uM doxorubicin) 1.94% | inhibition [7] -1.73% | inhibition [8] 9.68% | growth inhibition [9] -4.45% | growth inhibition [10] -8.17% | viability increase [11] -4.6% | viability [12] 53.6% | viability [13] 60.1% | inhibition [14] -0.08% | RAM network inhibition [15] 0.33%
77.9%: viability [6, 17]
